Source: PubChem
Rows were chosen to be rich in hits. Some 2.8% of all compounds tested hit in one or more screens of this group.
SENP8 block-1 = human SENP8 protease inhibitors, primary screen, biochemical, fluorescence, Nedd8 protein substrate, uHTS | recombinant SENP8 | inhibition, % at 20 µM | 360,000 tested, 0.64% active; in the data active = inhibition mostly above about 40%, no sharp cut-off; inactive = mostly below about 27%
HSP90 inh = HSP90 inhibitors, primary screen, cell lysate, luminescence. inhibition, % at 5.6 µM. AID 1789, 2009. 290,000 tested, 0.91% active. Rabbit reticulocyte lysate, luciferase refolding luminescence, 3 h. Heat shock protein HSP 90 (rabbit reticulocyte lysate; luciferase refolding);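 active = inhibition above the screen-wide mean plus 3 SD, computed separately per campaign, cut at about 16% in these data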;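 also: inhibitors lower the luminescence because luciferase stays unfolded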
SENP8 block-2 = SENP8 protease inhibitors, primary screen, biochemical, luminescence | Sentrin-specific protease 8 (Homo sapiens), Q96LD8 | purified SENP8, Z-RLRGG-aminoluciferin cleavage | inhibition, % at 10 µM | 330,000 tested, 1.2% active; in the data active = inhibition above about 50%
SENP6 block = SENP6 protease inhibitors, primary screen, biochemical, luminescence, uHTS; Sentrin-specific protease 6 (Homo sapiens), Q9GZR1; Recombinant SENP6 catalytic domain, aminoluciferin luminescence; inhibition, % at 10 µM; 330,000 tested, 1.8% active;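 active = inhibition above about 50% at the single tested dose, limit read from the data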
Target sequence (Q9GZR1 628-1112 limits assumed): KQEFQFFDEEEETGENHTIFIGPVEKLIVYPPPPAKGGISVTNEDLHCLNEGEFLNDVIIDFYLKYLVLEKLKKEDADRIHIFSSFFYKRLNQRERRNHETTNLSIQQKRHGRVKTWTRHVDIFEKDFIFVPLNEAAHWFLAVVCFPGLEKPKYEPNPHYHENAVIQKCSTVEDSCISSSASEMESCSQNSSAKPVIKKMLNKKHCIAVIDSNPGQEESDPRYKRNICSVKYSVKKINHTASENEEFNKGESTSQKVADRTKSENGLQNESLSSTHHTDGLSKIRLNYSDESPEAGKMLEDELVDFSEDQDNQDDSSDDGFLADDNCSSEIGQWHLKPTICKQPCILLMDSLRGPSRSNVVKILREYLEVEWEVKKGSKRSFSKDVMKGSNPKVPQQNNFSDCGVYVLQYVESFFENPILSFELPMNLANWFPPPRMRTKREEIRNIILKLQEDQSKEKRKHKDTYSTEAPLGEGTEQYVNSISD
SENP7 block = SENP7 protease inhibitors, primary screen, biochemical, luminescence, uHTS | Sentrin-specific protease 7 (Homo sapiens), Q9BQF6 | recombinant SENP7, Z-RLRGG-aminoluciferin luminescence, 40 min | inhibition, % at 5 µM | 330,000 tested, 1.5% active | AID 434973, 2010;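 active = inhibition above about 50% at the single test dose, limit read from the data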
Of the large screens only hits and unclear results are named; the others gave an inactive call.

N=C1/C(=C\c2ccc(-c3cccc(C(=O)O)c3)o2)C(=O)N=C2SC=C(c3ccccc3)N12	SENP6 block 79
COC(=O)C1=C(C(=O)OC)SC(=C2C(=S)C(C)(C)N(C(=O)C(C)C)c3ccccc32)S1	SENP8 block-1 46
Cc1cc(CNC(=O)Cc2ccccc2)c2ccccc2n1	none
CNC[C@H](O)c1ccc(O)c(O)c1	SENP8 block-1 55.2
CN(C(=O)CN1C(=O)/C(=C/c2ccc(F)cc2)SC1=S)C1CCS(=O)(=O)C1 (stereo unspecified)	none
O=[N+]([O-])c1ccc(/C=N/N=C/c2ccc([N+](=O)[O-])o2)o1	none (no result: SENP8 block-2, SENP6 block, SENP7 block)
CC(=O)N(C1=C(N)C(=O)c2ccccc2C1=O)c1ccccc1	SENP8 block-1 61.5
O=C(NCc1ccccc1)c1cccc(COc2ccccc2Cl)c1	HSP90 inh 17
O=C1CCN(CCc2ccccc2)CCN1[C@H](CO)c1ccccc1	none
CC(C)(C)CC(C)(C)c1ccc(O)c(Cc2ccc(Cl)cc2Cl)c1	none (no result: HSP90 inh, SENP8 block-2, SENP6 block, SENP7 block)
O=C(Cc1nc2ccccc2[nH]1)N/N=C/c1ccccc1	none
COc1ccc(NC(=S)NC(NC(=O)CCl)C(Cl)(Cl)Cl)c([N+](=O)[O-])c1 (stereo unspecified)	SENP8 block-1 52
COc1cc(/C=C2\SC(=S)NC2=O)ccc1OS(=O)(=O)c1ccccc1	SENP6 block 59 (no result: SENP8 block-1)
CCN(CC)c1ccc(/C=N/NC(=O)c2ccc(Br)o2)cc1	SENP6 block 70
Cn1nc(C(C)(C)C)cc1N1C(=O)CCC1(C)C(=O)Nc1ccc2c(c1)OCCO2 (stereo unspecified)	none (no result: HSP90 inh, SENP8 block-2, SENP6 block, SENP7 block)
COc1ccc(C(=O)COC(=O)c2cc(S(=O)(=O)N3CCCCC3)ccc2N2CCOCC2)c(OC)c1	none (no result: HSP90 inh)
O=C(Cc1ccc(Br)cc1)Nc1ncc([N+](=O)[O-])s1	SENP8 block-2 92, SENP6 block 94, SENP7 block 53
CCCCCOC(=O)C1=C(C)NC(=O)NC1c1ccccc1OCC (stereo unspecified)	none
CCN(C(=O)C(C)N1C(=O)/C(=C/c2ccco2)SC1=S)C1CCS(=O)(=O)C1 (stereo unspecified)	SENP8 block-1 48.0
CSc1ncccc1C(=O)Nc1nc2ccc(Oc3ccccc3)cc2s1	SENP8 block-2 89.7, SENP6 block 93.8, SENP7 block 95.2
Cc1ccc(/C=C/C(=O)Nc2nc3ccccc3[nH]2)cc1	none
COc1ccc(-c2cc(=O)[nH]c(=O)[nH]2)cc1	none
O=C(c1cc(O)c(O)c([N+](=O)[O-])c1)c1ccccc1F	SENP8 block-1 39.3 (no result: HSP90 inh)
CN(C)c1ccc(/C=C(\C#N)c2ccccc2)cc1	none (no result: SENP8 block-2, SENP6 block, SENP7 block)
Nc1n[nH]c(N)c1N=Nc1ccccc1F	SENP8 block-1 34
Oc1ccccc1/C=N/Nc1cc(N2CCCC2)nc(N2CCCC2)n1	SENP8 block-1 58
Cc1ccnc(SCC(=O)N2CCN(C(c3ccccc3)c3ccccc3)CC2)n1	HSP90 inh 16
O=C1/C(=C/c2cccs2)SC(=S)N1c1cccc(O)c1	SENP8 block-1 48
CC1=NN(c2ccccc2)C(=O)/C1=C\c1cc(C)n(-c2cccnc2)c1C	SENP8 block-1 42
CCCCC[n+]1ccn(C2=C([O-])c3ccccc3C(=O)/C2=N\S(=O)(=O)c2ccccc2)c1	SENP8 block-1 67
O=C(Nc1cc2c(cc1C(=O)O)OCCCO2)c1ccc(F)cc1F	none
Cc1c(C(=O)N2CCc3ccccc3C2)sc2nc(-c3ccccc3)cn12	none
CC(C)c1nc(CNC(=O)CC2C(=O)NCCN2Cc2ccccc2)cs1 (stereo unspecified)	none (no result: HSP90 inh, SENP8 block-2, SENP6 block, SENP7 block)
O=C(Cn1c(O)c(N=NC(=O)c2ccncc2)c2ccccc21)Nc1ccccc1	none (no result: SENP8 block-1)
O=C(Nc1ccccc1)Nc1cccc(Cl)c1Cl	SENP6 block 74, SENP7 block 55
Cc1cc(NC(=O)Cc2ccsc2)ccc1Br	none
O=C(CSc1nccn(-c2ccc(Br)cc2)c1=O)NCc1ccccc1	none (no result: HSP90 inh)
CC(C)(C)c1cc(N2CCOCC2)n2ncc(-c3ccc(Cl)cc3)c2n1	none
Cc1ccc(CNc2ccc(O)cc2)cc1	SENP8 block-1 72.5
O=C(N/N=C/c1ccccc1OCc1ccccc1)c1cccnc1	none
Cc1cc(C)c(C#N)c(SCc2[nH]nc3c2C(c2ccc(F)cc2)C(C#N)=C(N)O3)n1 (stereo unspecified)	none
O=S(c1ccc2ccccc2c1)c1cnns1 (stereo unspecified)	SENP8 block-1 44
Cc1ccc(C(NC(=O)C(C)C)c2cc([N+](=O)[O-])c3cccnc3c2O)cc1 (stereo unspecified)	SENP8 block-1 55
COC(=O)c1nn(-c2ccc(OC)cc2)c(=O)cc1Sc1ccc(C)cc1	none
O=C1C(NS(=O)(=O)c2ccccc2)=C(N2CCN(c3ccc(F)cc3)CC2)C(=O)c2ccccc21	none
CC(C)C(=O)NC(c1cccs1)c1cc([N+](=O)[O-])c2cccnc2c1O (stereo unspecified)	SENP8 block-1 44
O=C(CCCc1ccccc1)NC1CC1	none
CCCNC(=O)C1CCN(S(=O)(=O)c2ccc3[nH]c(=O)ccc3c2)CC1	HSP90 inh 35
O=C(/C=C/c1ccc(Cl)cc1Cl)Nc1ccncc1	SENP8 block-2 55.8, SENP6 block 78.2
O=S(=O)(Nc1ncccn1)c1ccc(NC(=S)Nc2ccc(Cl)cc2)cc1	SENP6 block 70
O=C(N/N=C1\CC(c2ccccc2)Oc2ccccc21)c1ccccn1 (stereo unspecified)	none
O=C1NC2=C(CCc3ccccc32)C(c2ccccc2)N1 (stereo unspecified)	SENP8 block-2 87.0, SENP6 block 95.1, SENP7 block 72.9
CNc1nc(-c2ccccc2)nnc1C(F)(F)F	none
CCCn1c(SCC(=O)Nc2ccc3c(c2)CCC3)n[nH]c1=O	none
CCOC(=O)c1csc(COc2ccccc2Cl)n1	none
O=C(CSc1ccc(-c2nc3ccccc3[nH]2)cn1)Nc1ccc2c(c1)OCCO2	none
CCc1ccccc1NC(=O)Nc1ccsc1C(=O)OC	none
Cc1ccc(-n2c(SCC(=O)OC(C)C)nnc2-c2ccccn2)cc1	none
COc1ccc(/C=C/c2nc(-c3ccccc3O)n[nH]2)cc1	SENP8 block-2 93, SENP6 block 96, SENP7 block 95
CN(C1=C(N2CCCCC2)C(=O)c2ccccc2C1=O)c1ccccc1	SENP8 block-1 49.4
CN(C)c1ccc(C=C2SC(=S)N(Cc3ccco3)C2=O)cc1	SENP8 block-1 48 (no result: HSP90 inh, SENP8 block-2, SENP6 block, SENP7 block)
CCOC(=O)c1cnn(-c2ccc(NS(=O)(=O)c3ccc(Cl)cc3)cc2)c1C(F)(F)F	none
O=C1c2ccccc2-c2c1nc1c([n+]2[O-])CCCC1	SENP8 block-1 41.5
CC(=O)O[C@H]1CC[C@@]2(C)C(=CC[C@H]3[C@@H]4CC[C@H](C(C)=O)[C@@]4(C)CC[C@@H]32)C1	none (no result: HSP90 inh)
O=C(COc1ccccc1[N+](=O)[O-])N/N=C/c1cccc(OC(=O)c2ccc3c(c2)OCO3)c1	SENP6 block 71, SENP7 block 77
